In the library only some 2.3% were active in any assay of this set; here they are far more common.
PP5 primary = PP5 phosphatase inhibitors, primary screen, biochemical, fluorescence | Serine/threonine-protein phosphatase 5 (Homo sapiens), P53041 | purified PP5c, OMFP substrate fluorescence | inhibition, % at 6.7 µM | 0.18% of 320,000 active | AID 1987, 2009;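 active = inhibition above the campaign's mean inhibition across all tested compounds plus 3 SD, cut at about 9.5% in these data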;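 note: 0% = DMSO only and 100% = 100 µM cantharidin control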
Target sequence (P53041 whole entry, looked up): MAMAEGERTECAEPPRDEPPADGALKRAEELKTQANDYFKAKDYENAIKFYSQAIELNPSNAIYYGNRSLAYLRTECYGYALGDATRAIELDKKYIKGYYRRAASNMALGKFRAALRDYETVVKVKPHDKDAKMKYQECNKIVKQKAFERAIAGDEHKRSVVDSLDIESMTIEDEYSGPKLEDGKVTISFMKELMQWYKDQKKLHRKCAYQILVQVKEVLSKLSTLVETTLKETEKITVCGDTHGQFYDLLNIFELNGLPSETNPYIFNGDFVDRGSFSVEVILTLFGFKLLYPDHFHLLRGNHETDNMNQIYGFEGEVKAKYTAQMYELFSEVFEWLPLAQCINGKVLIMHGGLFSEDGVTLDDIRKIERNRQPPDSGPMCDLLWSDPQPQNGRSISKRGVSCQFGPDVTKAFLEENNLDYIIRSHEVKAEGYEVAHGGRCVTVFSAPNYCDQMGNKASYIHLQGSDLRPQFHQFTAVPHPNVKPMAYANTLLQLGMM
bovine MsrA act = bovine MsrA enzyme activators, primary screen, biochemical, absorbance, HTS; purified bovine MsrA, absorbance read-out; Methionine sulfoxide reductase A (Bos taurus); 0.3% of 360,000 active; activation, % at 10.6 µM; AID 602163, 2012; in the data active = activation above about 7.5%;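 note: 0% = vehicle and 100% = reference activator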
PP1 inh = PP1-alpha phosphatase inhibitors, primary screen, counter-screen for PP5 inhibitor project, biochemical, fluorescence, OMFP substrate, single point | purified PP1alpha | Serine/threonine-protein phosphatase PP1-alpha catalytic subunit (Homo sapiens), P62136 | 0.9% of 320,000 active | inhibition, % at 6.7 µM;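 active = inhibition above the mean inhibition of all tested compounds plus 3 SD, computed separately for each screening campaign, cut at about 15% in these data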
ZTA DNA inh = blocks Epstein-Barr virus ZTA, an EBNA-1 counter-screen | P03206 | ZTA-DNA binding, fluorescence polarization | inhibition, % at 11 µM | 0.15% of 320,000 active | AID 2234; in the data active = inhibition above about 33%
EBNA-1 inhibitor = EBNA-1 DNA-binding inhibitors, primary screen, biochemical, fluorescence polarization; 0.34% of 300,000 active; inhibition, % at 14.8 µM; in the data active = inhibition above about 28%
MsrA inhibitor = bovine MsrA enzyme inhibitors, primary screen, biochemical, absorbance, HTS | Methionine sulfoxide reductase A (Bos taurus) | purified bovine MsrA, absorbance read-out | inhibition, % at 15.5 µM | 0.75% of 360,000 active | AID 651718, 2012; in the data active = inhibition above about 4.5%;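 note: 0% = vehicle wells with enzyme and 100% = reference inhibitor wells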
* hit, by the source's call; nt = no result shown; + = active, no number.

SMILES	PP5 primary	bovine MsrA act	PP1 inh	ZTA DNA inh	EBNA-1 inhibitor	MsrA inhibitor
NC(=O)[C@H](Cc1cc2ccccc2s1)NC(=O)[C@@H]1CC2(CC(c3cccc(NC(=O)[C@@H]4CCC(=O)N4)c3)=NO2)CN1C(=O)/C=C/Sc1ccccc1 (stereo partly specified)	1	-3	17*	14	4	0
CN(C(=O)Cc1c(C(=O)O)n(C)c2ccccc12)c1ccc(F)cc1	0	-2	-6	1	-3	0
CC(C)(C)OC(=O)NCCCC[C@H](NC(=O)c1[nH]cnc1C(=O)Nc1ccc(CNC(=O)OC(C)(C)C)cc1)C(=O)OC(C)(C)C	9	nt	17*	-20	-9	4
O=c1[nH]c(CSc2nc3ccccc3o2)nc2c1cnn2-c1ccccc1	1	-5	16*	-3	3	1
Cc1nc(Nc2cc(F)ccc2C)c2nnn(Cc3ccccc3)c2n1	1	2	-3	-5	3	-1
Cc1ccc(C(=O)C2=C(O)C(=O)N(CCCn3ccnc3)C2c2ccc(OC(C)C)cc2)o1 (stereo unspecified)	-9	-7	15*	-18	-4	1
COc1ccc(OCC(=O)Nc2ccc3nc(C)sc3c2)cc1	0	-2	-3	7	4	0
O=C(NNc1cc(Br)c(O)c(Br)c1)c1ccccc1	1	-14	-2	17	15	1
Cc1ccc(NC(=O)/C=C/c2ccco2)nc1	1	-5	2	-4	6	5.0*
COc1ccccc1OCc1nnc(SCC(=O)c2cc(Cl)ccc2OC)o1	3	-2	17*	-25	-13	0
COc1ccc(NC(=O)c2ccccc2NS(C)(=O)=O)cc1OC	-3	-3	1	7	-6	1
CCOC(=O)C1(C(=O)OCC)N=C(c2ccccc2)C=C1c1ccccc1	nt	nt	nt	nt	nt	-1
Cc1ccsc1/C=C(\CC(=O)O)c1nc2ccccc2o1	-2	-8	1	11	3	4.6*
COc1ccc(-c2nc3ccc(C)cn3c2NCc2ccccc2)cc1SC1CCCCC1	3	0	17*	13	5	nt
CCOC(=O)CC(=O)CSc1nc(-c2ccccc2)cc(-c2ccccc2)c1C#N	1	-4	17*	-4	8	0
CN(c1ccccc1)c1nccc(=O)[nH]1	1	-2	-2	-8	-11	-1
Cc1oc2c(CN(C)C)c(O)ccc2c(=O)c1-c1cscn1	1	-5	-3	0	5	4.8*
CN(C)c1ccc(C(=O)C(=O)c2ccccc2)cc1	2	-5	-3	4	-14	4.6*
CCn1cc(C(=O)N[C@H](C(=O)NCCCO)C(C)C)c(=O)c2cc3c(cc21)OCO3	3	-4	-1	-6	-18	2
COC(=O)[C@]12C[C@H](CC(=O)NCc3cccs3)C(=O)N(Cc3ccc4c(c3)OCO4)C1=C[C@H](C(C)(C)C)O[C@@H]2C	nt	nt	nt	nt	nt	1
Cc1ccccc1/C=N/NC(=O)c1cccnc1	-2	-8	4	2	-2	0
CC(C(=O)NCCN1C(=O)S/C(=C\c2cccnc2)C1=O)N1C(=O)c2ccccc2C1=O (stereo unspecified)	-2	-11	-4	-2	-1	4.6*
CCCc1cc(=O)oc2cc(OCC(=O)N3C[C@H]4C[C@@H](C3)c3cccc(=O)n3C4)c(Cl)cc12	1	2	-3	8	-7	1
NS(=O)(=O)c1cnccc1NCCc1ccccc1	0	-6	-2	0	12	-1
NC(=O)NCCC1=CCCCC1	2	-3	1	8	-8	0
SMILES	PP5 primary	bovine MsrA act	PP1 inh	ZTA DNA inh	EBNA-1 inhibitor	MsrA inhibitor
O=C(O)C1CCCN1C(=O)c1cccc(Cl)c1 (stereo unspecified)	nt	nt	nt	nt	nt	0
Cc1noc(C)c1S(=O)(=O)N(C)C[C@@H]1OCc2cn(nn2)CCCC(=O)N([C@@H](C)CO)C[C@H]1C	nt	-1	nt	nt	nt	1
COc1cccc(CNC(=O)CN(C)S(=O)(=O)c2ccc3c(c2)n(C)c(=O)c(=O)n3C)c1	1	-4	-4	0	-6	0
COc1ccc(-c2cc(C(F)F)n3ncc(C(=O)N4CCc5ccccc54)c3n2)cc1	6	-2	4	-16	-3	0
Cc1cc(C(F)(F)F)n2nc(-c3cnn(C)c3C(F)(F)F)cc2n1	-2	7.7*	-2	-1	-1	1
O=C(CCCCCNC(=O)c1ccccc1Br)N=Nc1c(O)[nH]c2ccccc12	4	-4	4	-24	3	3
C[C@@H]1ON(C)[C@H]2C[C@H]3c4[nH]c5cccc(-c6ccccc6F)c5c4CCN3C(=O)[C@@H]12	nt	nt	nt	nt	nt	0
C/C=C/c1ccc2c(c1)O[C@H](CN(C)CC1CCOCC1)[C@@H](C)CN([C@H](C)CO)S2(=O)=O	nt	-2	nt	nt	nt	0
C#Cc1cccc(Nc2nc(NCc3ccccc3)nc3ccsc23)c1	nt	-4	nt	nt	nt	13*
O=C(CCn1nnc2ccccc21)Nc1nnc(-c2ccccc2F)s1	3	3	17*	21	19	1
CC(C)[C@H](NC(=O)C1CC1)C(=O)N1CCC[C@H]1C(=O)NCc1ccccc1	nt	nt	nt	nt	nt	0
COC(=O)c1ccc(C2Nc3ccc(/C(C)=N/NC(=O)C(OC)c4ccccc4)cc3C3C=CCC32)cc1 (stereo unspecified)	3	-8	21*	0	-6	0
CC(=O)c1cccc(NC(=O)CC2S/C(=N/N=C/c3ccccc3)NC2=O)c1 (stereo unspecified)	3	-3	12	4	-2	1
Cc1ccc(/C=C2\SC(=S)N(CCC(=O)NNC(=O)c3cccc(O)c3)C2=O)cc1	0	-3	4	-4	8	1
O=C(O)CCC(=O)Nc1ccc(-c2nc3ccc(C(=O)c4ccccc4)cc3[nH]2)cc1	3	-4	6	-19	-13	4.6*
COc1ccc(N/C=C/C(=O)c2ccc(OC)c(OC)c2)cc1	0	-4	-4	-12	0	2
CNC12CCc3cc(OC)c(OC)c(c31)-c1cc3c(cc1C2)OCO3 (stereo unspecified)	nt	nt	nt	nt	nt	0
CCn1c(SCC(=O)OC)nnc1-c1ccc(C)cc1	0	-3	1	-11	-6	1
